Reference: the supplement of paper PMC10849652
About 7,900 targets were measured; listed, in parts, are those with a hit and a random draw of the rest. About 0.6% of all pairs of compound and target were hits.

Assays:
Experiment in all cases: log2 fold change, soluble protein after heating vs DMSO (PISA); higher = thermal stabilisation; K562 cells, 10 uM, 30 min; active = over 0.2 and 3.5 SD of the protein, either way, in both replicates (recomputed)
[1] = compound: C1=CC=C(C=C1)[C@H](COC2=CC3=C(C=C2)NC(=O)N3)NC(=O)C4=CC=CN(C4=O)CC5=CC(=C(C=C5)F)F
Method in brief: (§1)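 Aliquots of K562 cells (2×10^6 cells/mL) treated with 10 μM compound for 30 min were heated for 3 min over 48°C-58°C. After pooling and extraction in PBS with 0.5% NP-40 at 4°C, soluble protein from a 21,000xg, 90 min spin was quantified by TMTpro 16plex LC-MS/MS with channel sums equalised. Thermal stability is expressed against control samples, from duplicates, as a log2 fold change.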

[2] = compound: CC1=C(SC2=C1C(=N[C@H](C3=NN=C(N32)C)CC(=O)N)C4=CC=C(C=C4)Cl)C
Method in brief: as §1

[3] = compound: CC1=C2C(=CC=C1)N=C(N(C2=O)C3=CC=CC=C3C)CN4C=NC5=C(N=CN=C54)N
Method in brief: as §1

[4] = compound: Cc1sc2c(c1C)C(c1ccc(Cl)cc1)=N[C@@H](CC(=O)OC(C)(C)C)c1nnc(C)n1-2
Method in brief: as §1

[5] = compound: c1ccc([C@@H]2C[C@H]2NC2CCNCC2)cc1
Method in brief: as §1

Measured: log2 fold change

MIF (UniProt P14174)
inactive: [1] -0.101 | [2] 0.016 | [3] 0.015 | [4] -0.083 | [5] 0.004

LARP7 isoform 3 (UniProt Q4G0J3)
Chain of UniProt Q4G0J3 (Q4G0J3 whole entry, looked up): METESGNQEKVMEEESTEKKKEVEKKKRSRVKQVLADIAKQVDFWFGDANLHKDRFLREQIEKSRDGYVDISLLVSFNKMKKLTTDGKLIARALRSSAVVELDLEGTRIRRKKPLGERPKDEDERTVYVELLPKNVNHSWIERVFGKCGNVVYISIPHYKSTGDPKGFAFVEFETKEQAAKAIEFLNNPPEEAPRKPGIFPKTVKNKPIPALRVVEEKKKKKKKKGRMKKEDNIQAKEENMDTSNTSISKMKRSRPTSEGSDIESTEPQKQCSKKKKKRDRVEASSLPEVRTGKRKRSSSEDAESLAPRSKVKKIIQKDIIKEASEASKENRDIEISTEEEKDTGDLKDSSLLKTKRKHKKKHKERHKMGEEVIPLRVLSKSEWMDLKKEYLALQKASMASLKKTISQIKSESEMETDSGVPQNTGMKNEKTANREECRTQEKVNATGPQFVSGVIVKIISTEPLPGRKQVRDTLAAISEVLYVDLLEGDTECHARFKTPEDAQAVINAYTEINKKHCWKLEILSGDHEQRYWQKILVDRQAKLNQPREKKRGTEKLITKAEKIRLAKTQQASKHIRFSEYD
inactive: [1] 0.018 | [2] -0.032 | [3] 0.045 | [4] -0.048 | [5] 0.027

ILF2 (UniProt Q12905)
inactive: [1] 0.047 | [2] -0.078 | [3] -0.141 | [4] 0.14 | [5] 0.034

MAPRE3 (UniProt Q9UPY8)
inactive: [1] -0.042 | [2] 0.011 | [3] 0.026 | [4] -0.01 | [5] -0.014

MAGEC2 (UniProt Q9UBF1)
inactive: [1] 0.043 | [2] -0.069 | [3] 0.005 | [4] 0.009 | [5] 0.054

LYPLA2 (UniProt O95372)
Chain of UniProt O95372 (O95372 whole entry, looked up): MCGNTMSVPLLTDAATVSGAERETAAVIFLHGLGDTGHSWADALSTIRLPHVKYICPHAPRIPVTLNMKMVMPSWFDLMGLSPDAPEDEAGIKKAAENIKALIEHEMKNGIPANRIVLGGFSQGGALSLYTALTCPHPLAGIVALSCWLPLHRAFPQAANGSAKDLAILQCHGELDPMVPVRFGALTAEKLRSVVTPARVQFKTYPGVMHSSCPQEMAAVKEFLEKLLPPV
inactive: [1] 0.033 | [2] 0.056 | [3] -0.023 | [4] -0.161 | [5] -0.08

MAGEA8 (UniProt P43361)
inactive: [1] 0.075 | [2] -0.035 | [3] 0.02 | [4] -0.119 | [5] 0.077

KPNA4 (UniProt O00629)
Chain of UniProt O00629 (O00629 whole entry, looked up): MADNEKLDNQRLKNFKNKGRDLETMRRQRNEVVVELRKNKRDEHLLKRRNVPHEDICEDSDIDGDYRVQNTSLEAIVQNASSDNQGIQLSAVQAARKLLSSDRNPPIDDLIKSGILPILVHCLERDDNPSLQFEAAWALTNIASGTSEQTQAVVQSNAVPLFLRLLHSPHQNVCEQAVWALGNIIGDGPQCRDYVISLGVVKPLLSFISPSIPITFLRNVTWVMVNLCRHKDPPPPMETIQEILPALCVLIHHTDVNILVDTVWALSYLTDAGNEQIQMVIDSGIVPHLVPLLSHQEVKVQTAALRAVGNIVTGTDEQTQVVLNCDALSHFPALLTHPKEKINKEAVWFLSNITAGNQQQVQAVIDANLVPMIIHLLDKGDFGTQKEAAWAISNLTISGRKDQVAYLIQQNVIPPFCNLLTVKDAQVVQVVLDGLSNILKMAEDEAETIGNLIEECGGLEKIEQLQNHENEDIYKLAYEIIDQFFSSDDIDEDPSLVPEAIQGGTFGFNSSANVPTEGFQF
inactive: [1] -0.017 | [2] 0.004 | [3] 0.035 | [4] 0.004 | [5] 0.009

MAPK14 isoform 2 (UniProt Q16539)
Chain of UniProt Q16539 (Q16539 whole entry, looked up): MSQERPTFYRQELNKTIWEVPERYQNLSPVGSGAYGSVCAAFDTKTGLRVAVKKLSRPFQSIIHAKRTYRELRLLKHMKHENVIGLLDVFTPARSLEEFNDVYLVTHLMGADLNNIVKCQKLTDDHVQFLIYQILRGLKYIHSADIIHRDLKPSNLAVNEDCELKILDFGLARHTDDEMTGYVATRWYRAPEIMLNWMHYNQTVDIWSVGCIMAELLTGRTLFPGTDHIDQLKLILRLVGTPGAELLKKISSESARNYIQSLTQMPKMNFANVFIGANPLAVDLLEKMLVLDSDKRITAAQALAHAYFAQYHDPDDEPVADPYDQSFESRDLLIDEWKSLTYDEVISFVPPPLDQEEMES
inactive: [1] -0.067 | [2] 0.139 | [3] 0.077 | [4] -0.011 | [5] -0.043

ILKAP (UniProt Q9H0C8)
Chain of UniProt Q9H0C8 (Q9H0C8 whole entry, looked up): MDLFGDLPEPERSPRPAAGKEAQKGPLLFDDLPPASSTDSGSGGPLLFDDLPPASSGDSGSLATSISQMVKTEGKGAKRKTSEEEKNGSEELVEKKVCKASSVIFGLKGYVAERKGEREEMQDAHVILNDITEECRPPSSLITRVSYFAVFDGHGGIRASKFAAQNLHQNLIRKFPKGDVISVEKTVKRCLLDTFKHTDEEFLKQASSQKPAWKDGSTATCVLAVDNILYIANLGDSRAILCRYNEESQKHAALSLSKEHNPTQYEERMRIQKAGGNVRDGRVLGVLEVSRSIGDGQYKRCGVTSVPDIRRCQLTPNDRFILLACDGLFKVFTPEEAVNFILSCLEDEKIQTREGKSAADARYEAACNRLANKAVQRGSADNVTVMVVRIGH
inactive: [1] -0.071 | [2] 0.076 | [3] 0.135 | [4] -0.045 | [5] -0.046

KIF3A (UniProt Q9Y496)
inactive: [1] 0.027 | [2] 0.039 | [3] 0.054 | [4] 0.049 | [5] 0.002

MCL1 (UniProt Q07820)
inactive: [1] -0.013 | [2] 0.125 | [3] 0.135 | [4] 0.057 | [5] 0.073

IMMT isoform 2 (UniProt Q16891)
inactive: [1] 0.021 | [2] 0.029 | [3] 0.035 | [4] 0.091 | [5] 0.033

MAP4K5 (UniProt Q9Y4K4)
inactive: [1] 0.055 | [2] -0.039 | [3] 0.107 | [4] 0.05 | [5] 0.062

MEPCE (UniProt Q7L2J0)
inactive: [1] 0.017 | [2] 0.001 | [3] 0.064 | [4] 0.028 | [5] 0.008

LUC7L2 (UniProt Q9Y383)
Chain of UniProt Q9Y383 (Q9Y383 whole entry, looked up): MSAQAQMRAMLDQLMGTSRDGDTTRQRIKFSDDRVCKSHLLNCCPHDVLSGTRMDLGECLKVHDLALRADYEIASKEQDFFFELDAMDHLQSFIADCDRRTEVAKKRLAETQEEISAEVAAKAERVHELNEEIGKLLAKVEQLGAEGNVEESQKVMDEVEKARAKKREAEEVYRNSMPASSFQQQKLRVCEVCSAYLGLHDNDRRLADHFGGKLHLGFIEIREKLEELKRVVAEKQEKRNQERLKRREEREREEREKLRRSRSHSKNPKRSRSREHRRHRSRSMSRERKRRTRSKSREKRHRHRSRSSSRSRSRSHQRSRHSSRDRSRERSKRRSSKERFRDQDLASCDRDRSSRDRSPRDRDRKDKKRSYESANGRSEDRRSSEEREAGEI
inactive: [1] 0.023 | [2] -0.044 | [3] 0.036 | [4] 0.006 | [5] 0.014

IMMT isoform 4 (UniProt Q16891)
inactive: [1] 0.005 | [2] 0.021 | [3] 0.026 | [4] -0.025 | [5] -0.008

IGF2R (UniProt P11717)
Chain of UniProt P11717 (P11717 whole entry, looked up): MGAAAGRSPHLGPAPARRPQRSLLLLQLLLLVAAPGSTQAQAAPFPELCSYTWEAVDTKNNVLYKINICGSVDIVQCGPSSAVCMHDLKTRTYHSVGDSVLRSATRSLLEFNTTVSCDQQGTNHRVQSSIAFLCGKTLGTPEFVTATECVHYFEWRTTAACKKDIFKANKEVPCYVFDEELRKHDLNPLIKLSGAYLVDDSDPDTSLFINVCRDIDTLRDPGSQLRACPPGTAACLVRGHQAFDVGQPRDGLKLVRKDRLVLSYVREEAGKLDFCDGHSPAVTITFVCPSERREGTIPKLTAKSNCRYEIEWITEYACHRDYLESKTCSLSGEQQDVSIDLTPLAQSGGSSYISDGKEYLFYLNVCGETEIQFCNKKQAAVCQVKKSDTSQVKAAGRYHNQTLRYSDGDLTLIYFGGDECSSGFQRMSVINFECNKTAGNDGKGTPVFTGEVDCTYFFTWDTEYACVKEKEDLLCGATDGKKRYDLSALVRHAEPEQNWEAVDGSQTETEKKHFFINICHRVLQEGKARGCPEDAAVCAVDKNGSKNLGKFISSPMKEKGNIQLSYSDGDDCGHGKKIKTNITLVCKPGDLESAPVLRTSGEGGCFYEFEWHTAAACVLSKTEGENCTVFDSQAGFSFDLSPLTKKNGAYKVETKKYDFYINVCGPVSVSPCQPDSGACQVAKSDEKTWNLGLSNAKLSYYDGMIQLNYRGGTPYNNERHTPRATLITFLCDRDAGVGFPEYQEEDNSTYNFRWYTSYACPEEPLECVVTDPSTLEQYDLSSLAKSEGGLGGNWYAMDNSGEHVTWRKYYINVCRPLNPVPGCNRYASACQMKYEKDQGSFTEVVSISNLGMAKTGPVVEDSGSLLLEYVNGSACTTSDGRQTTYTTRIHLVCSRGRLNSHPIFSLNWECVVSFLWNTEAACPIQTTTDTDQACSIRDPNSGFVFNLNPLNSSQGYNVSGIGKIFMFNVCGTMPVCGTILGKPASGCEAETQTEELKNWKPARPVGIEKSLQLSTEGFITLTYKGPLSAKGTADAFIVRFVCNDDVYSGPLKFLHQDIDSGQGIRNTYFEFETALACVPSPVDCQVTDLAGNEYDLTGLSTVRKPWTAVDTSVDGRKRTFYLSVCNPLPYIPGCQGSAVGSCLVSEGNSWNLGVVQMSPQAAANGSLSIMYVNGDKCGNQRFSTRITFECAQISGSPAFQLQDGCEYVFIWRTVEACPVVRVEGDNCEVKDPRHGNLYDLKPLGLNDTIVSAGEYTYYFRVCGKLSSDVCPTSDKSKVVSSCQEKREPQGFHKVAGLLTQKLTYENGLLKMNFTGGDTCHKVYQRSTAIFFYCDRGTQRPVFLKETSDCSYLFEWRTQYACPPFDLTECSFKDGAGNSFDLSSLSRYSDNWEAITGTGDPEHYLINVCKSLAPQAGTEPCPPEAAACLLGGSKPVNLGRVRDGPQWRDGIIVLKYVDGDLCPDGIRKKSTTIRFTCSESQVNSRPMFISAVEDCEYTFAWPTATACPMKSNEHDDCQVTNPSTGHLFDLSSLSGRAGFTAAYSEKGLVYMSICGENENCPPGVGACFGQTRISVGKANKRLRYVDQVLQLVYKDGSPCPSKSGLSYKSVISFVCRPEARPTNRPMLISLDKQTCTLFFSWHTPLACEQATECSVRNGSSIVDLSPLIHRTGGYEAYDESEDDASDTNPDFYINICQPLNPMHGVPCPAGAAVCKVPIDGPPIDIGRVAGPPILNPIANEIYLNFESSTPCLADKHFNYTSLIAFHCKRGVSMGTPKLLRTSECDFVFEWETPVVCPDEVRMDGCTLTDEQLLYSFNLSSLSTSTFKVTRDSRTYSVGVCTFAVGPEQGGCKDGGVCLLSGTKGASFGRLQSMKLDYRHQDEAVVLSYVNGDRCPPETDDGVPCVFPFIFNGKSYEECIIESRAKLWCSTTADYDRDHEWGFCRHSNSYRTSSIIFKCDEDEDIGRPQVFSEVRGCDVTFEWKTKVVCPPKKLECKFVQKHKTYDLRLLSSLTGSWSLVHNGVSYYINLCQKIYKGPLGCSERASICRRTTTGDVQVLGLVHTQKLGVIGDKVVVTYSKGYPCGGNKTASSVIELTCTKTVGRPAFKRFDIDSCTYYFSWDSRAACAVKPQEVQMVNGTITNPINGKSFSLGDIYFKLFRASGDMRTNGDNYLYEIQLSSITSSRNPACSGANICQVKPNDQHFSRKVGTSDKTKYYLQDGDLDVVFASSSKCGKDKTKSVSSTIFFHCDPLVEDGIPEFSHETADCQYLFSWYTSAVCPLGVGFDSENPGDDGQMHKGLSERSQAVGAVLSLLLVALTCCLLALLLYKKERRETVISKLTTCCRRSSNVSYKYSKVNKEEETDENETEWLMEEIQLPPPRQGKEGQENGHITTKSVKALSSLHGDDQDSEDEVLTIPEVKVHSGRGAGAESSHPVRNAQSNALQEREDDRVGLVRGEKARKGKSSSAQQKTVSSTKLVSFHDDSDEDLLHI
inactive: [1] 0.013 | [2] 0.007 | [3] -0.008 | [4] 0.001 | [5] -0.002

MIEF1 (UniProt L0R8F8)
inactive: [1] 0.072 | [2] 0.026 | [3] 0.039 | [4] -0.092 | [5] 0.007

IL27RA (UniProt Q6UWB1)
inactive: [1] 0.021 | [2] 0.144 | [3] 0.002 | [4] 0.097 | [5] 0.096

MDN1 (UniProt Q9NU22)
inactive: [1] -0.08 | [2] 0.041 | [3] 0.059 | [4] -0.054 | [5] -0.049

LPGAT1 (UniProt Q92604)
inactive: [1] -0.068 | [2] -0.136 | [3] -0.02 | [4] 0.086 | [5] 0.074

MFSD11 (UniProt O43934)
inactive: [1] 0.04 | [2] 0.11 | [3] 0.104 | [4] -0.03 | [5] -0.049

IWS1 (UniProt Q96ST2)
inactive: [1] -0.01 | [2] 0.08 | [3] 0.037 | [4] 0.045 | [5] -0.035
